# From PubChem BioAssay (Tox21)
# Where “and” joins values, the source holds several entries; their conditions need not be identical. Identical values can stand only once. Records with an inconclusive call do not appear. Where a call stands in place of a potency, no number is given. Values without a mark were called inactive. Calls of active or inactive are those of the source. Calls follow the shape of the dose curve; as a rule, active = well fitted cell-killing curve with a large enough effect in the repeat runs; inconclusive = weak or mixed curves, or effect the other way; inactive = no such curve, though single readings can be large or run the other way.
# Experiment: qHTS assay to identify small molecule antagonists of the glucocorticoid receptor (GR) signaling pathway - cell viability counter screen (AID 720693); also: nearly all actives have a fitted effect of over 55% in size
# Details: GR-bla HeLa viability, CellTiter-Glo luminescence, 18 h, with 5 nM dexamethasone present; series mostly up to 58.5 µM; viability change, negative = cytotoxic: at the top concentration
# Source text: National Center for Advancing Translational Sciences [NCATS]
# NIH Chemical Genomics Center [NCGC]
# U.S. Environmental Protection Agency [EPA]
# National Institutes of Environmental Health Sciences [NIEHS]
# National Toxicology Program [NTP]
# U.S. Food and Drug Administration [FDA]
# The Glucocorticoid receptor (GR) is one of the members of the nuclear receptor family of ligand-dependent transcription factors. GR plays a critical role in carbohydrate, protein and lipid metabolisms and programmed cell death. CellSensor GR-bla HeLa cell line (Invitrogen) contains a beta-lactamase reporter gene under the control of the glucocorticoid response element stably integrated into HeLa cells, a cervical cancer cell line that expresses glucocorticoid receptor. The activation of the reporter gene under culture conditions can be detected by fluorescence intensity. This cell line has been used to screen the Tox21 10K compound library and to identify the compounds that inhibit the GR signaling. The cytotoxicity of the Tox21 compound library against the GR-bla HeLa cell line was tested in parallel by measuring the cell viability using CellTiter-Glo assay in the same wells.
# Tox21 Assay Protocol Summary:
# The GR-bla HeLa cells were dispensed at 1500 cells/5 ul/well in 1536-well black wall/clear bottom plates using a Multidrop Combi (ThermoFisher Scientific, Waltham, MA) dispenser. After the assay plates were incubated at a 37 C/5% CO2 incubator for 4 hours, 23 nL of compounds dissolved in DMSO, positive controls or DMSO only was transferred to the assay plate by a pintool station (Kalypsys, San Diego, CA), followed by addition of 1 uL of dexamethasone (5 nM, final concentration in the well). The plates were incubated at 37 C for 18 hours. After 1 uL of LiveBLAzerTM B/G FRET substrate was added using a Flying Reagent Dispenser (Aurora Discovery, San Diego, CA), the plates were incubated at room temperature (RT) for 2 hours, and fluorescence intensity was measured by an Envision plate reader (PerkinElmer, Shelton, CT). After measurement of bla assay, 3 ul CellTiter-Glo (Promega, Madison, WI) was added to measure the cytotoxicity and the plates were then incubated at RT for 30 min. The luminescence was measured using a ViewLux (Perkin Elmer) plate reader.
# Potency is read from the fitted curve at half-maximal effect.
SMILES,Potency,"viability change, negative = cytotoxic"
C=CCOC(Cn1ccnc1)c1ccc(Cl)cc1Cl (stereo not given),inactive,
CCCC[N+]1(C)CCCC1,inactive,
O=C(O)c1ccccc1O,inactive,
CCCCCCn1cc[n+](C)c1,inactive,
COP(=O)(OC)OC=C(Cl)Cl,inactive,
Cc1cc(-c2ccc(N)c(C)c2)ccc1N,inactive,
O=C(O)CC(O)(CC(=O)O)C(=O)O,inactive,
CCCC[N+]1(C)CCCCC1,inactive,
C1CCC(NC2CCCCC2)CC1,inactive,
Nc1ccc(-c2ccc(N)c(Cl)c2)cc1Cl,,-24%
O=C(O)COc1ccc(Cl)cc1Cl,inactive,
CC[n+]1ccccc1,inactive,
CCCC[n+]1ccccc1,inactive,
COP(=O)(OC)C(O)C(Cl)(Cl)Cl (stereo not given),inactive,
CCCCCCCCCCCCOS(=O)(=O)O,inactive,
COc1ccc(N)cc1,inactive,
COc1ccccc1N,inactive,
O=S(=O)(O)O,inactive,
C[C@]12CCC(=O)C=C1CC[C@@H]1[C@@H]2CC[C@]2(C)C(=O)CC[C@@H]12,inactive,
CN(C)[C@@H]1C(=O)C(C(N)=O)=C(O)[C@@]2(O)C(=O)C3=C(O)c4c(O)cccc4[C@@](C)(O)[C@H]3[C@H](O)[C@@H]12,inactive,

SMILES,Potency,"viability change, negative = cytotoxic"
Oc1ccccc1-c1ccccc1,inactive,
Nc1ccc(-c2ccc(N)cc2)cc1,inactive,
CCn1cc[n+](C)c1C,inactive,
CCCCCCCCn1cc[n+](C)c1,inactive,
CC[N+]1(C)CCCC1,inactive,
Oc1cccc2cccnc12,inactive,
CC(=O)[O][Hg][c]1ccccc1,952 nM (active) and 485 nM (active) and 436 nM (active),
CCC(=O)C(CC(C)N(C)C)(c1ccccc1)c1ccccc1 (stereo not given),inactive,
CC(Cl)(Cl)C(=O)O,inactive,
CCCCCCCCCCCCCC[P+](CCCCCC)(CCCCCC)CCCCCC,12.4 µM (active) and 11.1 µM (active),
CCCC[n+]1cccc(C)c1,inactive,
CC(=O)O,inactive,
CCCCCCCCCCn1cc[n+](C)c1,49.5 µM (active) and 40 µM (active) and 48.9 µM (active),
CCCCCCCCCCCC(=O)O,inactive,
CCCCn1cc[n+](C)c1C,inactive,
CCNc1nc(Cl)nc(NCC)n1,inactive,
CCCn1cc[n+](C)c1,inactive,
N#CS,inactive,
CNC,inactive,
CCC[N+]1(C)CCCC1,inactive,
